# ± gives the standard deviation of the averaged measurements.
# Test system: Caenorhabditis elegans N2 infected with Nematocida parisii ERTm1
# Test: progeny production relative to DMSO uninfected control; higher = more progeny despite microsporidia infection (inhibition of infection with low host toxicity)
# Conditions: infection time 6 days; 40 µM
# Description: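 Bleach-synchronised C. elegans N2 L1 larvae (100 per well) were grown in 96-well plates in K-medium with 5x E. coli OP50 and 15,000 N. parisii spores/uL, plus Pandemic Response Box compound at 100 uM or 40 uM (1% DMSO), for 6 days at 21 C with shaking. Worms were stained with Rose Bengal, scanned on a flatbed scanner and counted with WorMachine. Progeny production is given as % of the DMSO uninfected control (triplicate wells), so higher values mean the compound restores progeny despite infection.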
row,Compound,progeny production
1,CN(C)CCNC(=O)c1cccc2cccnc12,5.46 ± 4.5%
2,NC(=O)[C@@H]1CC[C@@H]2CN1C(=O)N2OS(=O)(=O)O,8.69 ± 1.4%
3,Nc1nnnn1CCOc1c2[nH]c3ccc(Cl)cc3c2cc2c1[nH]c1ccc(Cl)cc12,5.74 ± 5.8%
4,O=c1cc(OCc2ccccc2)ccn1Cc1ccccc1,5.55 ± 1.6%
5,O=C1NC(=O)C(Br)=C1Br,12.2 ± 12%
6,N#CCN1C(=O)COc2cc(F)c(N3C(=O)c4ccccc4C3=O)cc21,3.98 ± 0.99%
7,COc1ccc(CNC(=O)C2CCN([C@H](C)c3cccc4ccccc34)CC2)cc1,4.66 ± 2.1%
8,Cc1ccc(S(=O)(=O)Nc2cccc3cccnc23)cc1,6.57 ± 3.6%
9,O=C(O)COc1cccc2c1CC[C@](O)(COC(=O)N(c1ccccc1)c1ccccc1)C2,4.24 ± 0.25%
10,COC(=O)Nc1nc2cc([S+]([O-])c3ccccc3)ccc2[nH]1 (stereo not given),6.27 ± 3.5%
11,CC1(C)CC(NC(=O)C(=O)Nc2ccc(Cl)cc2)CC(C)(C)N1,2.32 ± 0.043%
12,CC(C)Oc1ccc(-n2cnc3cc(/C=C\c4ccc(C(C)(C)O)cc4)ccc32)cc1,5 ± 1.6%
13,Oc1c(C(Nc2nc3ccccc3s2)c2ccc(OC(F)F)cc2)ccc2cccnc12 (stereo not given),3.08 ± 0.27%
14,CCCCCCCCCN1C[C@@H](O)[C@H](O)[C@@H](O)[C@@H]1CO,6.57 ± 1.1%
15,CCCCc1ccc(-c2cc(C(=O)O)cc(-c3ccc(Cl)cc3)n2)cc1,5.13 ± 5.7%
16,O=C(O)c1cc(-c2ccccc2)nc2ccccc12,6.15 ± 0.79%
17,N=C(N)c1ccc(COc2ccc(Cl)cc2)cc1,3.13 ± 0.66%
18,CCc1nc(N)nc(N)c1C#CCc1ccccc1,8.69 ± 6%
19,COc1ccc(C[C@@H](C)[C@@H](C)Cc2ccc(OC)c(OC)c2)cc1OC,3.86 ± 0.4%
20,CCOc1noc2cc(OCCC3CCN(c4ccc(C)nn4)CC3)ccc12,4.43 ± 1.4%

# Same assay, conditions: infection time 6 days; 100 µM
row,Compound,progeny production
1,CN(C)CCNC(=O)c1cccc2cccnc12,14.7 ± 8%
2,NC(=O)[C@@H]1CC[C@@H]2CN1C(=O)N2OS(=O)(=O)O,22.2 ± 16%
3,Nc1nnnn1CCOc1c2[nH]c3ccc(Cl)cc3c2cc2c1[nH]c1ccc(Cl)cc12,8.85 ± 7.7%
4,O=c1cc(OCc2ccccc2)ccn1Cc1ccccc1,13.9 ± 13%
5,O=C1NC(=O)C(Br)=C1Br,30.7 ± 9.8%
6,N#CCN1C(=O)COc2cc(F)c(N3C(=O)c4ccccc4C3=O)cc21,15.2 ± 12%
7,COc1ccc(CNC(=O)C2CCN([C@H](C)c3cccc4ccccc34)CC2)cc1,15.7 ± 6.6%
8,Cc1ccc(S(=O)(=O)Nc2cccc3cccnc23)cc1,7.42 ± 4.3%
9,O=C(O)COc1cccc2c1CC[C@](O)(COC(=O)N(c1ccccc1)c1ccccc1)C2,15.6 ± 8.1%
10,COC(=O)Nc1nc2cc([S+]([O-])c3ccccc3)ccc2[nH]1 (stereo not given),23 ± 20%
11,CC1(C)CC(NC(=O)C(=O)Nc2ccc(Cl)cc2)CC(C)(C)N1,8.19 ± 5.5%
12,CC(C)Oc1ccc(-n2cnc3cc(/C=C\c4ccc(C(C)(C)O)cc4)ccc32)cc1,10.6 ± 2%
13,Oc1c(C(Nc2nc3ccccc3s2)c2ccc(OC(F)F)cc2)ccc2cccnc12 (stereo not given),9.48 ± 12%
14,CCCCCCCCCN1C[C@@H](O)[C@H](O)[C@@H](O)[C@@H]1CO,11.9 ± 5.5%
15,CCCCc1ccc(-c2cc(C(=O)O)cc(-c3ccc(Cl)cc3)n2)cc1,9.87 ± 7.3%
16,O=C(O)c1cc(-c2ccccc2)nc2ccccc12,6.83 ± 4.5%
17,N=C(N)c1ccc(COc2ccc(Cl)cc2)cc1,7.24 ± 6.1%
18,CCc1nc(N)nc(N)c1C#CCc1ccccc1,15.6 ± 5%
19,COc1ccc(C[C@@H](C)[C@@H](C)Cc2ccc(OC)c(OC)c2)cc1OC,16 ± 4.1%
20,CCOc1noc2cc(OCCC3CCN(c4ccc(C)nn4)CC3)ccc12,17.1 ± 11%
